Sampled rows, rich in hits. Any-hit rate of the full collection: about 7.4%.
Rab9 prom act = activators of Rab9 promoter | AID 485297 | Potency, µM (series often up to 9.22 µM), actives largely listed as activators | Huh7 Rab9 promoter-luciferase reporter, luminescence, 24 h | 320,000 compounds, 2.8% hits; further: nearly all actives have a fitted effect of over 60% in size
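Quantitative HTS format; Huh7 Rab9-luciferase reporter cells (1500/well) receive compound 2 h post-plating, incubate 24 h at 37 °C, then get luciferase reagent for 10 min before luminescence reading.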
SMN2 splice up = SMN2 splice variant enhancement; HEK293 SMN2-luciferase splicing reporter, luminescence, 30-36 h; Potency, µM (series often up to 46.1 µM), hits mostly activators; 210,000 compounds, 2.8% hits; AID 1458; further: nearly all actives have a fitted effect of over 55% in size
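qHTS luciferase splicing reporter: luminescence rises when SMN2 exon 7 is included in transfected HEK293 cells. Compound exposure lasted 30-36 h at 37C, with 4.5 mM final sodium butyrate as control, followed by a ONE-Glo read.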
FLuc modulator = inhibits or activates purified firefly luciferase, miR-21 counter-screen; 360,000 compounds, 6.9% hits; purified FLuc, Km substrates, luminescence inhibition; P08659; Potency, µM (series often up to 57.5 µM), usual class: inhibitors; AID 588342; further: nearly all actives have a fitted effect of over 55% in size
Target sequence (P08659 whole entry, looked up): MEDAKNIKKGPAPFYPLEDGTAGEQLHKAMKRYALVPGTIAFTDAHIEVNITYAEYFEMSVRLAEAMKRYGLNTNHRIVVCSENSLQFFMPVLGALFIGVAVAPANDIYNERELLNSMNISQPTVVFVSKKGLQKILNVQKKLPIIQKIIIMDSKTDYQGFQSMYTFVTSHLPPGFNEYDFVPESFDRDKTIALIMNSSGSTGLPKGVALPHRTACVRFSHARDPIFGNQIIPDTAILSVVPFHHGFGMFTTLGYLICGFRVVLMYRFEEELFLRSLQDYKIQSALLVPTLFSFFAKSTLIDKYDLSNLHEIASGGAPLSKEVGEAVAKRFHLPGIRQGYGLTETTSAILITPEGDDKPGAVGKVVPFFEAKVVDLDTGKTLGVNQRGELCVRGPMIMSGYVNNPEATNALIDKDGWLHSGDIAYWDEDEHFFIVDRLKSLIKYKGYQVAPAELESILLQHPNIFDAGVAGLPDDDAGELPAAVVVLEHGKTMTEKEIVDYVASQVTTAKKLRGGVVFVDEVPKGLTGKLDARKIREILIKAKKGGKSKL
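Purified P. pyralis luciferase (10nM final) with 10uM D-luciferin and 10uM ATP (Km levels) in 50mM Tris acetate pH 7.5, 10mM Mg acetate, 0.01% Tween-20, 0.05% BSA; qHTS 6-point titration, ~60 µM downward; luminescence read.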
ELG1 genotoxic = induces genotoxicity in HEK293T cells with luciferase-tagged ELG1; HEK293T ELG1-luciferase reporter, luminescence, 16 h; Potency, µM (titrated, usually from 46 µM), usual class: activators; 330,000 compounds, 1.3% hits; further: nearly all actives have a fitted effect of over 60% in size
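Genotoxicity was scored as increased ELG1-luciferase reporter signal, measured by ONE-Glo luminescence (30 min, room temperature). Compound or vehicle exposure of the HEK293T reporter cells lasted 16 hr at 37°C.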
NPC1 prom act = NPC1 promoter activation. Potency, µM (doses to about 9.22 µM), usual class: activators. Huh7 NPC1 promoter luciferase reporter, 24 h. AID 485313. 320,000 compounds, 2.4% hits; further: nearly all actives have a fitted effect of over 60% in size
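NPC1 promoter–luciferase Huh7 cells; 24 h compound; luminescence.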
p53 reactivator = re-activators of mutant p53; Potency, µM (doses to about 92.2 µM), most hits filed as activators; H1299 p53-A138V BP100-luciferase reporter, luminescence, 24 h; 320,000 compounds, 0.063% hits; further: nearly all actives have a fitted effect of over 45% in size
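p53-null H1299 cells stably carrying temperature-sensitive p53-A138V and a BP100-luciferase reporter were pinned with compounds (4-point, 1:5 series) and held 24 hrs at 37 deg C. Luminescence was read 10 min after detection reagent.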
Each line names hits and unclear results; the compound was inactive in the other large screens. The call rests on the fitted dose curve; in most records, active means well fitted curve in the direction sought with a large enough effect; inconclusive means small, poorly fitted or top-dose-only effect, or another doubt; inactive means no such curve, though single readings can be large; an effect the other way counts as inactive or inconclusive.

Cc1ccc(NC(=O)CSc2nc3nccnc3c(=O)n2CCc2c[nH]c3ccccc23)cc1C	none (no result: Rab9 prom act, SMN2 splice up, ELG1 genotoxic, NPC1 prom act, p53 reactivator)
CCN1CCN(CCCNC(=O)Cn2c(-c3cccs3)cc3cc(F)ccc32)CC1	none (no result: Rab9 prom act, SMN2 splice up, ELG1 genotoxic, NPC1 prom act, p53 reactivator)
Cc1ccc(-c2cc(C(=O)NC3CCCC3)no2)cc1	Rab9 prom act 2µM, FLuc modulator 2.1µM, ELG1 genotoxic inconclusive, NPC1 prom act 0.56µM (no result: SMN2 splice up)
Cc1cccc(C2NC(=O)c3c(sc4c3CCN(C)C4)N2)c1O (stereo not given)	SMN2 splice up 16µM, FLuc modulator 24µM (no result: Rab9 prom act, ELG1 genotoxic, NPC1 prom act, p53 reactivator)
CC(NC(=O)c1noc2c1CCCCC2)c1ccccc1 (stereo not given)	none
Cc1nc(NC(=O)CSc2ccc(-c3nc4ccccc4[nH]3)cn2)sc1C	Rab9 prom act inconclusive, ELG1 genotoxic inconclusive, NPC1 prom act inconclusive
Cc1ccccc1Nc1nc(N)nc(-c2oc3ccccc3c2C)n1	Rab9 prom act 2.24µM, FLuc modulator 21.3µM, ELG1 genotoxic inconclusive, NPC1 prom act inconclusive (no result: SMN2 splice up)

Compound activity as filed in PubChem BioAssay.
